In PubChem BioAssay (Tox21):
A number with no mark means an inactive call. Inconclusive results are not listed. Entries that show only a call come without a potency. Calls of active or inactive are those of the source. Unless noted, the call rests on the fitted dose curve; in most records, active means well fitted curve in the direction sought with a large enough effect in the repeat runs; inconclusive means weak or mixed curves; inactive means no such curve, though single readings can be large; an effect the other way counts as inactive or inconclusive.

Experiments:
[1] = qHTS assay to identify small molecule HDAC inhibitors (AID 1259364); further: potency means the concentration at half of the fitted maximal effect;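 further: wild-type HCT-116 cells with endogenous class I/II HDAC activity; nearly all actives have a fitted effect of over 45% in size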
Procedure, shortened: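 Read-out: luminescence of HDAC-Glo I/II reagent, 30 min RT, reflecting class I/II deacetylase activity in whole HCT-116 cells pre-exposed 2 h to DMSO-dissolved compounds.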

[2] = qHTS assay to identify small molecule agonists of the sonic hedgehog signaling (Shh) pathway - cell viability counter screen (AID 1259366); further: nearly all actives have a fitted effect of over 50% in size
Procedure, shortened: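 Compounds in DMSO were pin-transferred onto 3T3 Gli1-Luc cells that had settled 4hr; plates then stood 24hr at 37C and 5% CO2. One hour before the end, CellTiter-Fluor was added and fluorescence recorded.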

[3] = qHTS assay to identify small molecule antagonists of the sonic hedgehog signaling (Shh) pathway - cell viability counter screen (AID 1259367); further: nearly all actives have a fitted effect of over 55% in size
Procedure, shortened: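 After a 4 hr settling period, 3T3 Gli1-Luc cells were treated with DMSO-dissolved chemicals and conditioned medium, kept 24 hr at 37C in 5% CO2, and assayed for viability by CellTiter-Fluor fluorescence following 1 hr reagent incubation.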

[4] = qHTS assay to identify small molecule agonists of the sonic hedgehog signaling (Shh) pathway (AID 1259368; calls by dose curve;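 further: NIH/3T3-derived 3T3Gli1-Luc cells carrying a stable Gli1-driven firefly luciferase reporter; series mostly up to about 92 µM; nearly all actives have a fitted effect of over 15% in size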)
Procedure, shortened: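 A Gli1 transcriptional response element controlled firefly luciferase in 3T3Gli1-Luc cells. Compounds and a positive control were added 4 hr after plating, and cells were incubated a further 24 hr at 37 C before luminescence detection.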

[5] = qHTS assay to identify small molecule antagonists of the sonic hedgehog signaling (Shh) pathway (AID 1259369; calls by dose curve; further: nearly all actives have a fitted effect of over 45% in size)
Procedure, shortened: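 For antagonist detection, the reporter line received test compounds together with conditioned medium, incubated 24hr at 37 C, 5% CO2, then luminescence was recorded following 30min room-temperature luciferase reagent incubation.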

[6] = qHTS assay to identify small molecule agonists of the estrogen receptor beta (ER-beta) signaling pathway - cell viability counter screen (AID 1259380); further: nearly all actives have a fitted effect of over 30% in size
Procedure, shortened: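 CellTiter-Glo read, 30 min RT, same wells as bla assay; cells ER-beta-UAS-bla HEK293T; 16 hr compound, 37C; medium 2% charcoal-stripped FBS.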

[7] = target: Estrogen receptor beta (Homo sapiens) (UniProt Q92731); assay: qHTS assay to identify small molecule agonists of the estrogen receptor beta (ER-beta) signaling pathway (AID 1259377; active means well fitted activation curve with a large enough effect in the signal ratio in the repeat runs, not every such curve was filed as active; the % refers to the signal ratio)
Procedure, shortened: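 qHTS in ER-beta-UAS-bla HEK293T cells: 6 hr settling, then 16 hr compound at 37C, then LiveBLAzer substrate 2 h at RT before fluorescence reading.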

[8] = target: Estrogen receptor beta (Homo sapiens) (UniProt Q92731); assay: qHTS assay to identify small molecule antagonists of the estrogen receptor beta (ER-beta) signaling pathway (AID 1259378; active means well fitted inhibition curve with a large enough effect in the signal ratio in the repeat runs, not every such curve was filed as active; the % refers to the signal ratio)
Procedure, shortened: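 ER-beta-UAS-bla HEK293T (GripTite) cells in 2% charcoal-stripped FBS medium were preincubated 6 hr at 37C, dosed with compound, then stimulated with 1 nM E2 (final) for 16 hr; beta-lactamase reporter read by B/G FRET fluorescence after 2 hr substrate loading.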

[9] = qHTS assay to identify small molecule agonists of the androgen receptor (AR) signaling pathway in the presence of an antagonist - cell viability counter screen (AID 1259379);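 further: MDA-kb2 human breast cancer cells carrying an MMTV luciferase reporter; series mostly up to about 92 µM; nearly all actives have a fitted effect of over 25% in size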
Procedure, shortened: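 Seed MDA-kb2 at 3,000 cells/well; incubate 5 hr, 37C, 0% CO2. Add nilutamide to 3.0uM final, then pin compounds at 15 concentrations. Incubate 16 hr. Add CellTiter-Fluor at 15 hr, read fluorescence after 1 hr.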

Estrogen receptor beta (Homo sapiens), sequence (Q92731 whole entry, looked up): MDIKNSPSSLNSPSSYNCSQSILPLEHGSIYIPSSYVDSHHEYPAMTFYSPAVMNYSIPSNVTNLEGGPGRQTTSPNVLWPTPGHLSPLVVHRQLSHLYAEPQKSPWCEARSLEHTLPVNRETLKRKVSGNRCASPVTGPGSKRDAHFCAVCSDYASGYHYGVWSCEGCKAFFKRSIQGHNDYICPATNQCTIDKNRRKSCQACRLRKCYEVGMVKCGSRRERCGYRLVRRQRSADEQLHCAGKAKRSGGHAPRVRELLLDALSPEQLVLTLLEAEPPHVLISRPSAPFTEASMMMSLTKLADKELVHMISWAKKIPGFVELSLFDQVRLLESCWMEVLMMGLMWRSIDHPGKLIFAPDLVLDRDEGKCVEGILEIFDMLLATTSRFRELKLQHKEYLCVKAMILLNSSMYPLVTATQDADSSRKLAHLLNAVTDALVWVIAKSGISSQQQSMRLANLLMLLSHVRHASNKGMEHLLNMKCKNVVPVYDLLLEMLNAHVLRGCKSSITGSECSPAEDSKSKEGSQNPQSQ

SMILES | Potency [1] | outcome [2] | outcome [3] | outcome [4] | Potency [5] | outcome [6] | Potency [7] | Potency [8] | outcome [9]
O=C(CN1CCNCC1)NC1CCCCC1 | inactive | inactive | inactive | inactive | inactive | inactive |  |  | 
CCCC(CC)c1ccccc1 (stereo not given) | inactive | inactive | inactive | inactive |  | inactive | inactive | inactive | inactive
CO/N=C(/C(=O)N[C@@H]1C(=O)N2C(C(=O)[O-])=C(C[n+]3ccn4ncccc43)CS[C@H]12)c1nsc(N)n1 | inactive | inactive | inactive | inactive | inactive | inactive |  | inactive | inactive
CC1OCCC1=O (stereo not given) | inactive |  | inactive | inactive | inactive | inactive | inactive | inactive | inactive
C=C(C)[C@@H]1CC=C(C)CC1 | inactive | inactive | inactive | inactive | inactive | inactive |  |  | 
CO[C@@]1(NC(=O)Cc2cccs2)C(=O)N2C(C(=O)O)=C(COC(N)=O)CS[C@@H]21 | inactive |  |  | inactive | inactive | inactive |  |  | inactive
CC1(C)Cc2cccc(N)c2O1 | inactive | inactive | inactive | inactive | inactive | inactive |  |  | inactive
O=C(CCCCC(=O)Nc1c(I)cc(I)c(C(=O)O)c1I)Nc1c(I)cc(I)c(C(=O)O)c1I | inactive | inactive | inactive | inactive | inactive | inactive |  |  | 
CN(C)C(C)(C)CO | inactive |  | inactive | inactive | inactive | inactive |  | inactive | inactive
CCCC(=O)OC/C=C(\C)CCC=C(C)C | inactive | inactive | inactive | inactive | inactive | inactive |  | inactive | inactive
N#Cc1ccccc1O | inactive | inactive | inactive | inactive |  | inactive |  |  | inactive
COC(=O)CCCCC(=O)O | inactive | inactive | inactive | inactive | inactive | inactive |  |  | inactive
C/C=C(\C)C(=O)OCCc1ccccc1 | 27.3 µM (active) | inactive | inactive | inactive | inactive | inactive |  |  | inactive
Nc1nc(-c2ccccc2)c(Br)c(=O)[nH]1 | inactive |  | inactive | inactive | inactive | inactive |  |  | inactive
